Hit rate of the full screen: of about 190,000 compounds, about 930 (0.49%) were called active.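 The calls were made as follows: active = z-score of insulin promoter reporter brightness in nuclei below -3 at 5 µM, with at least 500 cells counted; inconclusive = wells with under 500 cells, flagged as toxic or sparse; inactive = the rest.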 The list shows a part of the results. Results with a measured potency or affinity are listed apart.

A short description of this assay: decrease of insulin promoter-GFP reporter – imaging, high-content screening, mouse beta cells (AID 1628). Conditions: MIN6 insulin promoter GFP reporter, at 5 µM, hits give low values.
For `COc1ccc(-c2cc(C(F)F)n3ncc(C(=O)NCC4CCCO4)c3n2)cc1` (stereo unspecified), the z-score was -5.37 (active). Then `CCCc1cc(-n2ccnc2)n2c(nc3ccccc32)c1C#N`, with 5.52 (inactive). Turning to `COc1ccccc1-c1c(C)c(C)nc(N)c1C#N`, the z-score was -0.95 (inactive). With `COc1ccc(Cc2nc(-c3ccc(NC(=O)c4cccnc4)cc3)no2)cc1`, the z-score was -4.08 (active).

Take `N#C/C(=C/c1ccc(N2CCCCC2)o1)c1cccc(F)c1`: the z-score is 14.6 (inactive). As for `CCCCN(CC(=O)NCc1ccc(Cl)cc1)S(=O)(=O)c1ccc2c(c1)OCCO2`, the z-score is -4.37 (active).

On to `CCC(=O)Nc1ccc2c(c1)ncn2-c1ccccc1`, for which the z-score was 4.96 (inactive). For the compound `COc1ccc(NC(=O)c2[nH]c(C)c(C(C)=O)c2C)cc1Cl`, the z-score is 3.83 (inactive). On to `CCCN(CCC)c1ccc(/C=C/c2ccc3cc(OCC)ccc3n2)cc1`, for which the z-score is 5.3 (inactive). On to `O=C(N/N=C/c1ccc(O)cc1O)c1ccc(CN2C(=O)c3cccc4cccc2c34)cc1`, for which the z-score was -3.91 (active).

In the case of `O=C(NNC(=O)c1cccnc1)NC12CC3CC(CC(C3)C1)C2`, the z-score was -3.86 (active).

Regarding `CC(C)(C)c1ccc(C(=O)c2c[nH]c(C(=O)NCC3CCCO3)c2)cc1` (stereo unspecified), the z-score was -4.57 (active). As for `COc1ccc(CN2CCN(c3ccccn3)CC2)cc1OCc1ccccc1`, the z-score is -8.87 (active).

Regarding `CC(=O)C(=Cc1cn(-c2ccccc2)nc1-c1ccccc1)C(C)=O`, the z-score was 3.2 (inactive).

In the case of `C=CCn1c(=NC(=O)c2cc(-c3cccs3)nc3ccccc23)sc2cc(S(N)(=O)=O)ccc21`, the z-score is 8.96 (inactive).

Take `COc1ccc2nc(SCC(C)=O)c(C#N)cc2c1`: the z-score is 8.23 (inactive). The value for `COc1ccc(N=c2oc3c(OC)cccc3cc2C(=O)NCc2ccco2)c(OC)c1` was -3.31 (active). Then `Nc1c(C(=O)Nc2nccs2)sc2nc(-c3cccs3)cc(C(F)(F)F)c12`, with 5.95 (inactive). In the case of `COc1ccccc1C(=O)NNC(=O)C(=O)NC(C)(C)C`, the z-score is 3.28 (inactive). For the compound `COc1cc2c(cc1OC)C1=CC(=O)C(=O)N1C(C)(C)C2`, the z-score is 6.34 (inactive). On to `COc1cc(C)c(Cl)cc1S(=O)(=O)NCc1ccncc1`, for which the z-score is -4.94 (active). Turning to `Cc1ccc(CN=Cc2[nH]c3ccc(Br)c(Cl)c3c2O)cc1`, the z-score is 9.43 (inactive). Turning to `Cc1ccc(/C(C#N)=C\c2ccc(N3CCOCC3)o2)cc1`, the z-score is 6.7 (inactive). With `O=C(NC1CC1)C1CCCN1C(=O)NC1CCCCC1` (stereo unspecified), the z-score is 2.65 (inactive).

`Cc1csc(SC(C)C(=O)NCC(=O)Nc2ccc(F)c(F)c2F)n1` (stereo unspecified): the z-score is 4.91 (inactive).

Consider `CC1CCN(C(=O)c2cc3nc(C4CC4)cc(C(F)(F)F)n3n2)CC1`, for which the z-score is -0.53 (inactive). Turning to `COc1ccccc1NC(=O)c1c(NC(=O)c2ccco2)sc2c1CCC2`, the z-score was -3.67 (active). As to `O=c1c(-c2ccccc2)coc2cc(O)ccc12`, the z-score is 0.33 (inactive). `Cc1sc2ncn(CC(=O)NCCCC(=O)N3CCN(c4ncccn4)CC3)c(=O)c2c1C`: the z-score was -4.71 (active).

As to `COc1ccc(N(CC(=O)Nc2ccccc2C(=O)NCC(C)C)S(C)(=O)=O)cc1`, the z-score is -3.31 (active). Consider `CN(C)/C=C1/Nc2ccccc2C1=O`, for which the z-score is 4.71 (inactive). Turning to `CC(C)C[C@@H]1NC(=O)[C@H](C(C)C)NC(=O)c2cc([N+](=O)[O-])cc(I)c2NCC[C@@H](C(N)=O)NC1=O`, the z-score was -5.69 (active). Take `CC(C)(C)NC(=O)CSc1n[nH]c(=O)n1-c1ccccc1`: the z-score is 2.5 (inactive). For `O=C(N/N=C/c1cc(Br)ccc1O)Nc1ccccc1`, the z-score is -4.87 (active). As for `Cc1ccc(-c2cc(N)n(-c3ccccc3)n2)cc1`, the z-score was 5.28 (inactive). Turning to `COc1ccc(C)cc1NC(=O)c1nnn(Cc2cccc(C(F)(F)F)c2)c1N`, the z-score was 3.48 (inactive). As for `COC(=O)CSc1nc2ncc(Cl)cc2[nH]1`, the z-score was -4.43 (active). For `CC1(C)CCc2c([nH]c3ccccc3c2=O)O1`, the z-score was 0.3 (inactive). For `CCCN(CCC)S(=O)(=O)c1ccc(C(=O)Nc2nnc(-c3cc(OC)cc(OC)c3)o2)cc1`, the z-score was -4.56 (active). On to `CC(C)Cn1cc(C(=O)NC2CCN(Cc3ccccc3)CC2)c2c3ccccc3n(C)c2c1=O`, for which the z-score was -3.06 (active). The value for `COc1ccccc1NC(=O)COC(=O)C1CC2C=CC1C2` (stereo unspecified) was 3.01 (inactive); that for `Cc1ccc(C2C3CN(C(C)C)CC=C3C(C#N)=C(N)C2(C#N)C#N)cc1` (stereo unspecified) was 10.3 (inactive). Turning to `N#Cc1c(NC(=S)NC(=O)c2ccccc2)sc2c1CCN(CCc1ccccc1)C2`, the z-score is 5.28 (inactive). `COc1cc2c3nnc(-c4ccc(F)cc4)c-3cn(Cc3ccc(F)cc3)c2cc1OC`: the z-score is 6.06 (inactive). For `C=CCNC(=O)/C(=C\c1ccc(Br)cc1)NC(=O)c1ccccc1OC`, the z-score was 3.42 (inactive).

With `CC(C)NC(=O)/C(C#N)=C\c1ccc(N(C)C)o1`, the z-score is 11.5 (inactive). Regarding `NC(=O)c1c[nH]c2ccccc12`, the z-score was -0.45 (inactive). On to `Cc1cccc(NC(=O)COc2cccc3c2CCN(Cc2ccccc2)C3=O)c1C`, for which the z-score is -3.66 (active). Consider `C/C(=N\NC(=O)c1cc(-c2cccs2)nc2ccccc12)c1ccccn1`, for which the z-score is -6.25 (active).

Consider `CCCCNC(=O)CSc1cc(=O)n(C)c2ccccc12`, for which the z-score was -4.57 (active). Take `O=C(Nc1nc(-c2ccc3c(c2)OCO3)cs1)c1ccncc1`: the z-score is -4.14 (active). As to `Cc1[nH]n(-c2ccc([N+](=O)[O-])cc2)c(=O)c1C=NCCN1CCN(C(=O)c2ccccc2F)CC1`, the z-score was 4.48 (inactive). Turning to `O=C(O)c1cc(-c2ccc(/C=C3/SC(=S)N(Cc4ccccc4)C3=O)o2)ccc1Cl`, the z-score is 4.28 (inactive). On to `CSc1ccccc1C(=O)NC1CCCC1`, for which the z-score is -5.87 (active). As for `Cc1cc(Cl)n2nc(C)c(-c3ccc(Cl)cc3)c2n1`, the z-score was -5.26 (active). Consider `CCOc1ccc(N2CC(C(=O)NCc3ccc(F)cc3)CC2=O)cc1` (stereo unspecified), for which the z-score is -5.37 (active).

Take `CC(C)CC(=O)c1c[nH]c(C(=O)NCCc2ccccn2)c1`: the z-score was -3.63 (active). Consider `CC(C)c1ccc(/C=N/NC(=O)c2cccc(Cl)c2)cc1`, for which the z-score is -3.75 (active). For `Cc1cccc(OCC(=O)NNC(=O)Nc2cccc(Cl)c2)c1C`, the z-score is -5.42 (active).

For the compound `CN(C)c1ccc(N/C=C/C(=O)c2ccc(F)cc2)cc1`, the z-score is -5.01 (active). On to `Cc1cc(C2C(C#N)=C(N)Oc3n[nH]c(C)c32)c(C)s1` (stereo unspecified), for which the z-score is 3.37 (inactive).

For the compound `CC(=O)c1c(N2CCOCC2)[nH]c(-c2ccccc2)nc1=S`, the z-score was 7.72 (inactive). Then `Cc1nc2ccccc2nc1N/N=C/c1ccc(O)cc1O`, with -3.3 (active); and `COCCN1C(=O)/C(=C/c2ccc(N3CCCC3)cc2)SC1=S`, with 16.8 (inactive). Turning to `O=C(NN=C1CCN(Cc2ccccc2)CC1)c1cc(Br)ccc1O`, the z-score was 1.47 (inactive). On to `Nc1nc(-c2ccc(Cl)cc2)c(N=Nc2ccc(S(=O)(=O)N3CCOCC3)cc2)s1`, for which the z-score was 3.8 (inactive). Take `CCCCn1nc2cc(C(=O)N(CC)c3ccc(OC)cc3)ccc2c1OCC`: the z-score is -3.8 (active). For `CCCNC(=O)N1CCC(C(=O)c2ccc(Cl)cc2)CC1`, the z-score was 3.79 (inactive). With `C=CCn1c(SCC(=O)Nc2cc3oc4ccccc4c3cc2OC)nnc1-c1cnccn1`, the z-score was -3.06 (active).

Take `COc1ccc2c(n1)Sc1nc3ccccc3nc1N2`: the z-score is 9.57 (inactive).

Regarding `Cc1noc(C)c1S(=O)(=O)N1CCC(C(=O)N2CCN(C3CCCC3)CC2)CC1`, the z-score was 3.05 (inactive). In the case of `CCN(CC)c1ccc(/C=N/NC(=O)c2cccc(S(=O)(=O)N3CCOCC3)c2)c(O)c1`, the z-score was -6.39 (active). Then `CC(C)CNC(=O)CSc1nnc(-c2cccc(S(=O)(=O)N3CCCCC3)c2)o1`, with 4.75 (inactive); and `COc1ccc(C(=O)Nc2cccnc2)cc1OC`, with 2.67 (inactive); and `CCC(/C=C1\Sc2ccc(OC)cc2N1CC)=C\c1sc2ccc(OC)cc2[n+]1CCCS(=O)(=O)[O-]`, with -3.29 (active). As to `CN(C)c1ccc(/C=C/C(=O)c2c(O)c3ccccc3oc2=O)cc1`, the z-score is 8.78 (inactive).

Turning to `COCCN(CCOC)Cc1cc(=O)oc2cc3c(cc12)CCC3`, the z-score was 3.14 (inactive). Regarding `C1=C(N2CCOCC2)/C(=C/c2nc3ccccc3[nH]2)CC1`, the z-score was 3.43 (inactive). In the case of `CC(O)c1nc2ccccc2n1CCOc1ccccc1` (stereo unspecified), the z-score was 1.64 (inactive). Consider `CCn1c(CN2CCCCCC2=O)nnc1SCc1cnc(-c2ccccc2)s1`, for which the z-score was -3.13 (active). Take `COc1cccc2c(=O)n(CC(=O)Nc3cccc(F)c3)ccc12`: the z-score was 3.43 (inactive). As for `CCCCN1C(=O)/C(=C/C=C2\N(C)c3ccccc3C2(C)C)SC1=S`, the z-score is 10.9 (inactive). As to `Fc1ccc(C2NCCn3cccc32)cc1` (stereo unspecified), the z-score is 3.94 (inactive).

Consider `COc1ccccc1N1CCN(CC(O)COc2ccc(S(=O)(=O)N3CCOCC3)cc2)CC1` (stereo unspecified), for which the z-score was -3.8 (active). On to `Cc1c(N=C2N=C(NC(=O)c3cccs3)c3ccccc32)c(=O)n(-c2ccccc2)n1C`, for which the z-score was 6.23 (inactive). Regarding `CCCc1nc2ccc(NC(C)=O)cc2c(=O)n1Cc1ccc(Cl)cc1`, the z-score was 3.64 (inactive). In the case of `CC(C)(C)NC(=O)/C=C/c1ccc(C(F)(F)F)cc1`, the z-score was -3.15 (active). For `CCC(C)N1C(=O)/C(=C/c2c(NCCCOC(C)C)nc3c(C)cccn3c2=O)SC1=S` (stereo unspecified), the z-score is 13.1 (inactive). On to `CC(=O)Oc1cc2cccc(OC(C)=O)c(=O)c2c(OC(C)=O)c1OC(C)=O`, for which the z-score is -0.38 (inactive). On to `Cc1ccc(-c2ccc(/C=C(\C#N)C(=O)Nc3cc(C)nn3-c3ccccc3)o2)cc1`, for which the z-score was 3.08 (inactive).

`COc1ccc(C(=O)c2sc3nc(-c4ccccc4)ccc3c2N)cc1OC`: the z-score was 5.8 (inactive). On to `Cc1ccc(S(=O)(=O)NCc2ccncc2)c(C)c1C`, for which the z-score is -6.46 (active). For `N#C/C(C(=O)c1ccccc1)=C1/SC=C(N)N1c1ccccc1`, the z-score was 5.96 (inactive). With `CCCN1CC=C2C(C#N)=C(N)C(C#N)(C#N)C(c3cc(OC)ccc3OC)C2C1` (stereo unspecified), the z-score is 15.3 (inactive).

Turning to `CC(=O)Nc1ccc(NC(=O)C(=O)c2cn(CC(=O)N3CCCCC3)c3ccccc23)cc1`, the z-score is 2.61 (inactive). Consider `CC(=O)OCCCN1C(=O)c2ccc(Br)cc2C1=O`, for which the z-score was 1.19 (inactive).
